Results taken from PubChem BioAssay (Tox21).
Values without a mark were called inactive. Inconclusive results are not listed. Where a call stands in place of a potency, no number is given. Calls of active or inactive are those of the source. Calls follow the shape of the full dose curve.

target: Acetylcholinesterase (Homo sapiens) (UniProt P22303); assay: Acetylcholinesterase (AChE) small molecule antagonists: colormetric cell-based qHTS assay (AID 1347395); details: SH-SY5Y cells AChE activity, colorimetric (Ellman); series mostly up to 115 µM; also: nearly all actives have a fitted effect of over 30% in size
How it was run: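 SH-SY5Y cells, plated overnight at 37 C, were exposed to compounds for 30 min at 37 C and 5% CO2. Acetylthiocholine plus DTNB was then added, and thiocholine from endogenous AChE was quantified colorimetrically after 90 min at 37 C.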
Potency is read from the fitted curve at half-maximal effect.

Chain of Acetylcholinesterase (Homo sapiens) (P22303 whole entry, looked up): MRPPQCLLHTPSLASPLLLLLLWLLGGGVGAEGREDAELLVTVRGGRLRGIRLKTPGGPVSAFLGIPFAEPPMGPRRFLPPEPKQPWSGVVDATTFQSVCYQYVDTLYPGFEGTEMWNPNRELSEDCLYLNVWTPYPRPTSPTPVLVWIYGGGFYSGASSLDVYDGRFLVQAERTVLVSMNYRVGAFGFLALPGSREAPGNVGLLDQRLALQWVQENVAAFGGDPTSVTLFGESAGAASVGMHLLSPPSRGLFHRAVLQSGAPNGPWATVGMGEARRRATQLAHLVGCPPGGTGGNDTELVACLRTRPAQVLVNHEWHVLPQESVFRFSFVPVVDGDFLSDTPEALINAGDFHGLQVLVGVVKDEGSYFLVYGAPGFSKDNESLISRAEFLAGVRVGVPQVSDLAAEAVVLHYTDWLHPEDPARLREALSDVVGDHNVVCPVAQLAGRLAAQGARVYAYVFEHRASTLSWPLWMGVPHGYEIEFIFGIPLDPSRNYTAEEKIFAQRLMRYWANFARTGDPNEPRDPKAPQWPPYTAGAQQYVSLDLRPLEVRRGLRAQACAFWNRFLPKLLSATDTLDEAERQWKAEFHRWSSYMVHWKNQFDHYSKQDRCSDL

| Structure (SMILES) | activity, negative = inhibition | Potency |
| --- | --- | --- |
| COC=O | 2.05% [at 10.5 µM] |  |
| CC(=O)OC[C@H]1O[C@@](COC(C)=O)(O[C@H]2O[C@H](COC(C)=O)[C@@H](OC(C)=O)[C@H](OC(C)=O)[C@H]2OC(C)=O)[C@@H](OC(C)=O)[C@@H]1OC(C)=O |  | inactive |
| CN1C(C(=O)Nc2ccccn2)=C(O)c2sccc2S1(=O)=O |  | inactive |
| CCCOC(=O)CC |  | inactive |
| CCCCCCCC(C)=O |  | inactive |
| CC(C)N(c1ccccc1)C(C)C |  | inactive |
| Cc1ccc2c(ccc3ccccc32)c1 |  | inactive |
| COS(=O)(=O)O |  | inactive |
| Nc1cc(Cl)c([N+](=O)[O-])cc1O |  | inactive |
| c1ccc2[nH]cnc2c1 |  | inactive |
| CC1CCC(CO)CC1 (stereo not given) |  | inactive |
| CC(=O)CC(=O)Nc1ccccc1 |  | inactive |
| CC/C=C\CCOC(=O)CCCCC |  | inactive |
| O=C(O)c1cc(-c2ccccc2)nc2ccccc12 |  | inactive |
| NC(=O)c1cn(Cc2c(F)cccc2F)nn1 |  | inactive |
| NC(CCC(=O)O)C(=O)O (stereo not given) |  | inactive |
| CC(=O)N[C@H]1[C@H]([C@H](O)[C@H](O)CO)OC(C(=O)O)=C[C@@H]1N=C(N)N |  | inactive |
| c1ccc2c(c1)Oc1ccccc1S2 |  | inactive |
| C=C(C)C(=O)OCc1ccccc1 |  | inactive |
| Cc1c(C(N)=O)cc([N+](=O)[O-])cc1[N+](=O)[O-] |  | inactive |

| Structure (SMILES) | activity, negative = inhibition | Potency |
| --- | --- | --- |
| CCOc1ccc(NC(=O)CC(C)=O)cc1 |  | inactive |
| CCCCCCCCCCCCCCCBr |  | inactive |
| O=C1CCC(N2C(=O)c3ccccc3C2=O)C(=O)N1 (stereo not given) |  | inactive |
| CC(=O)C1C(=O)C=C(C)OC1=O (stereo not given) |  | inactive |
| CCCCC(CC)COP(=O)(OCC(CC)CCCC)OCC(CC)CCCC (stereo not given) |  | inactive |
| C[Si](C)(C)O[Si](O)(O)O |  | inactive |
| Cc1cc(C(C)(C)C)c(O)c(C(C)(C)C)c1 |  | inactive |
| O=[N+]([O-])c1ccc(F)cc1F |  | inactive |
| NC(Cc1c[nH]c2ccccc12)C(=O)O (stereo not given) |  | inactive |
| O=C(O)CCS |  | inactive |
| NNC(=O)c1cccc(C(=O)NN)c1 |  | inactive |
| O=S(=O)(O)c1ccc2cc(O)ccc2c1 |  | inactive |
| Nc1nc(-c2ccc([N+](=O)[O-])cc2)cs1 |  | inactive |
| O=C(O)C1(C(=O)O)CCC1.[NH2-].[NH2-].[Pt+2] |  | inactive |
| Clc1ccc(Nc2nnc(Cc3ccncc3)c3ccccc23)cc1 |  | inactive |
| CCc1cccc(C)c1N(C(=O)CS(=O)(=O)O)C(C)COC (stereo not given) |  | inactive |
| Cc1ccc(C)c(O)c1C |  | inactive |
| CC1COc2ccccc2N1C(=O)C(Cl)Cl (stereo not given) |  | inactive |
| Cc1cc2nc3ccc(=[N+](C)C)cc-3sc2cc1N |  | 1.38 µM (active) |
| O=c1[nH]cccc1O |  | inactive |

target: Acetylcholinesterase (Homo sapiens) (UniProt P22303); assay: Acetylcholinesterase (AChE) small molecule antagonists: enzyme-based qHTS assay (AID 1347397); details: Potency: AChE enzyme activity inhibition; outcome: AChE enzyme activity inhibition; series mostly up to 115 µM; also: nearly all actives have a fitted effect of over 55% in size
How it was run: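 Tox21 library chemicals are tested in qHTS format against recombinant human AChE. The enzyme, dispensed at 50 mU/mL, sits with compound for 30 min at room temperature. A DTNB–acetylthiocholine cocktail follows, and colour is read after 10 min.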

| Structure (SMILES) | activity change, negative = inhibition | Potency |
| --- | --- | --- |
| COC=O | 0.267% [at 10.5 µM] |  |
| CC(=O)OC[C@H]1O[C@@](COC(C)=O)(O[C@H]2O[C@H](COC(C)=O)[C@@H](OC(C)=O)[C@H](OC(C)=O)[C@H]2OC(C)=O)[C@@H](OC(C)=O)[C@@H]1OC(C)=O |  | inactive |
| CN1C(C(=O)Nc2ccccn2)=C(O)c2sccc2S1(=O)=O |  | inactive |
| CCCOC(=O)CC |  | inactive |
| CCCCCCCC(C)=O |  | inactive |
| CC(C)N(c1ccccc1)C(C)C |  | inactive |
| Cc1ccc2c(ccc3ccccc32)c1 |  | inactive |
| COS(=O)(=O)O |  | inactive |
| Nc1cc(Cl)c([N+](=O)[O-])cc1O |  | inactive |
| c1ccc2[nH]cnc2c1 |  | inactive |
| CC1CCC(CO)CC1 (stereo not given) |  | inactive |
| CC(=O)CC(=O)Nc1ccccc1 |  | inactive |
| CC/C=C\CCOC(=O)CCCCC |  | inactive |
| O=C(O)c1cc(-c2ccccc2)nc2ccccc12 |  | inactive |
| NC(=O)c1cn(Cc2c(F)cccc2F)nn1 |  | inactive |
| NC(CCC(=O)O)C(=O)O (stereo not given) |  | inactive |
| CC(=O)N[C@H]1[C@H]([C@H](O)[C@H](O)CO)OC(C(=O)O)=C[C@@H]1N=C(N)N |  | inactive |
| c1ccc2c(c1)Oc1ccccc1S2 |  | inactive |
| C=C(C)C(=O)OCc1ccccc1 |  | inactive |
| Cc1c(C(N)=O)cc([N+](=O)[O-])cc1[N+](=O)[O-] |  | inactive |

| Structure (SMILES) | activity change, negative = inhibition | Potency |
| --- | --- | --- |
| CCOc1ccc(NC(=O)CC(C)=O)cc1 |  | inactive |
| CCCCCCCCCCCCCCCBr |  | inactive |
| O=C1CCC(N2C(=O)c3ccccc3C2=O)C(=O)N1 (stereo not given) |  | inactive |
| CC(=O)C1C(=O)C=C(C)OC1=O (stereo not given) |  | inactive |
| CCCCC(CC)COP(=O)(OCC(CC)CCCC)OCC(CC)CCCC (stereo not given) |  | inactive |
| C[Si](C)(C)O[Si](O)(O)O |  | inactive |
| Cc1cc(C(C)(C)C)c(O)c(C(C)(C)C)c1 |  | inactive |
| O=[N+]([O-])c1ccc(F)cc1F |  | inactive |
| NC(Cc1c[nH]c2ccccc12)C(=O)O (stereo not given) |  | inactive |
| O=C(O)CCS |  | inactive |
| NNC(=O)c1cccc(C(=O)NN)c1 |  | inactive |
| O=S(=O)(O)c1ccc2cc(O)ccc2c1 |  | inactive |
| Nc1nc(-c2ccc([N+](=O)[O-])cc2)cs1 |  | inactive |
| O=C(O)C1(C(=O)O)CCC1.[NH2-].[NH2-].[Pt+2] |  | 21.9 µM (active) |
| Clc1ccc(Nc2nnc(Cc3ccncc3)c3ccccc23)cc1 |  | inactive |
| CCc1cccc(C)c1N(C(=O)CS(=O)(=O)O)C(C)COC (stereo not given) |  | inactive |
| Cc1ccc(C)c(O)c1C |  | inactive |
| CC1COc2ccccc2N1C(=O)C(Cl)Cl (stereo not given) |  | inactive |
| Cc1cc2nc3ccc(=[N+](C)C)cc-3sc2cc1N |  | 4.9 µM (active) |
| O=c1[nH]cccc1O |  | inactive |
